This is a sample that favours compounds with a hit; in the whole collection about 9.8% have one here.
HttQ103 aggreg: qHTS Multiplex Assay to Identify Dual Action Probes in a Cell Model of Huntington: Aggregate Formation (GFP) | PC12 HttQ103-GFP aggregates, Acumen cytometry, 40 h | Potency, µM (highest dose often 46.1 µM), inactives show at the top dose activity change, negative = inhibition, most hits filed as inhibitors | actives 1.1% (n = 220,000) | AID 1688, 2009; also: potency is read from the fitted curve at half-maximal effect; % is scaled to controls: 0 for no effect and ±100 for the full control effect; nearly all actives have a fitted effect of over 60% in size
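Using laser scanning cytometry, GFP-positive aggregates were counted after lysis of PC12 cells induced with 100 nM tebufenozide to express HTT exon 1 Q103–GFP. Compounds were tested in titration.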
HPGD block: qHTS Assay for Inhibitors of HPGD (15-Hydroxyprostaglandin Dehydrogenase); 15-hydroxyprostaglandin dehydrogenase [NAD(+)] (Homo sapiens), P15428; purified HPGD, NADH fluorescence kinetic, PGE2 substrate; Potency, µM, without a hit: at the top dose activity change, negative = inhibition, usual class: inhibitors; actives 4.3% (n = 150,000); active = well fitted inhibition curve with a large enough effect, not every such curve was filed as active; inconclusive = small, poorly fitted or top-dose-only effect, or another doubt; inactive = no such curve, though single readings can be large or run the other way; also: potency is read from the fitted curve at half-maximal effect; % is scaled to controls: 0 for no effect and ±100 for the full control effect
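20 nM HPGD preincubated 15 min at room temperature with compound in 50 mM Tris-HCl pH 8, 0.01% Tween 20. Started with 1 mM NAD+ and 30 uM prostaglandin E2; NADH fluorescence (360/450 nm) read 5 times over 30-s intervals, last minus first.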
CBFb RUNX1 block: qHTS Assay for Compounds Blocking the Interaction Between CBF-beta and RUNX1 for the Treatment of Acute Myeloid Leukemia; 230,000 tested, under 10 active; Potency, µM (series often up to 59.8 µM), for the others: at the top dose activity, negative = inhibition, usual class: inhibitors; AlphaScreen CBFb-His/RUNX1-biotin binding, biochemical; also: % of control where 0% means no effect
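Compounds were screened at multiple concentrations against a preformed CBF-beta(His)/RUNX1(biotin) complex (30 nM of each) for 15 min at room temperature, followed by 90 min with nickel and streptavidin beads and AlphaScreen reading.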
KDM4E inh: qHTS Assay for Inhibitors of Human Jumonji Domain Containing 2E (JMJD2E) | Lysine-specific demethylase 4E (Homo sapiens), B2RXH2 | AID 2147, 2009 | Potency, µM (highest dose often 57.1 µM), for inactives: at the highest dose activity change, negative = inhibition, actives largely listed as inhibitors | JMJD2E catalytic domain, FDH-coupled NADH fluorescence (FDH is formaldehyde dehydrogenase) | actives 1.6% (n = 230,000); active = well fitted inhibition curve with a large enough effect, not every such curve was filed as active; inconclusive = small, poorly fitted or top-dose-only effect, or another doubt; inactive = no such curve, though single readings can be large or run the other way;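 also: potency is read from the fitted curve at half-maximal effect; 0% = wells with enzyme and -100% = buffer wells without enzyme; nearly all actives have a fitted effect of over 50% in size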
ALDH1A1 block: qHTS Assay for Inhibitors of Aldehyde Dehydrogenase 1 (ALDH1A1); Aldehyde dehydrogenase 1A1 (Homo sapiens), P00352; Purified ALDH1A1, NADH fluorescence, propionaldehyde substrate; Potency, µM (titrated, usually from 75.3 µM), for the others: at the top dose activity, negative = inhibition, hits mostly inhibitors; actives 7.3% (n = 220,000); active = well fitted inhibition curve with a large enough effect, not every such curve was filed as active; inconclusive = small, poorly fitted or top-dose-only effect, or another doubt; inactive = no such curve, though single readings can be large or run the other way;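 also: potency is read from the fitted curve at half-maximal effect; plate controls were no enzyme wells and a reference inhibitor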
Target sequence (P00352 whole entry, looked up): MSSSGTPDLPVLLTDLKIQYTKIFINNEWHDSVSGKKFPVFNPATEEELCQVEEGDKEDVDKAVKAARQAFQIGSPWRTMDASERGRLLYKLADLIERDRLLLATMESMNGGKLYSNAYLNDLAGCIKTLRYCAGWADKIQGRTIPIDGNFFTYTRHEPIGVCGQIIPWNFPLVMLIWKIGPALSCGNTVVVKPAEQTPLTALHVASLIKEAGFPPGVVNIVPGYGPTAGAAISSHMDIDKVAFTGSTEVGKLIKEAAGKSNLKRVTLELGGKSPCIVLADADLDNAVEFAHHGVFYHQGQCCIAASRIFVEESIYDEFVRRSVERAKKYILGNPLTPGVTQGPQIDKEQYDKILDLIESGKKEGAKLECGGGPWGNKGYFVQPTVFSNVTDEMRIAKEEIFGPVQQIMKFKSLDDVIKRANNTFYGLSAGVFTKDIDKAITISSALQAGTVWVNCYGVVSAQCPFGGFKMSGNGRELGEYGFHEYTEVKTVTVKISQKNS
HTT cytoprotect: qHTS Multiplex Assay to Identify Dual Action Probes in a Cell Model of Huntington: Cytoprotection (ATP). PC12 HTT-Q103 induced, cytoprotection, ATP luminescence, 40 h. Potency, µM (series often up to 56.4 µM), inactives show cytoprotection (ATP increase), hits mostly activators. actives 0.14% (n = 230,000). AID 1471, 2008; also: potency is read from the fitted curve at half-maximal effect; % of control where 0% means no effect; nearly all actives have a fitted effect of over 45% in size
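Cells were plated at 1500 per well in phenol red-free DMEM with 5% equine and 5% calf serum. Tebufenozide (100 nM final) and compounds were added, then ATPlite reagent, and luminescence was read.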
The depositor's hits bear a star; [ ] = another dose, or the depositor's remark. Unless noted, calls follow the shape of the dose curve; as a rule, active = well fitted curve in the direction sought with a large enough effect; inconclusive = small, poorly fitted or top-dose-only effect, or another doubt; inactive = no such curve, though single readings can be large; an effect the other way counts as inactive or inconclusive.

Cc1cc(OCC(=O)N2CCc3ccccc3C2)c2c(-c3ccccc3)cc(=O)oc2c1 was read as HttQ103 aggreg inconclusive, HPGD block -18%, CBFb RUNX1 block -4%, KDM4E inh inconclusive, ALDH1A1 block 14µM* and HTT cytoprotect -9%.
CC(=O)NCCc1cc2ccc(C)cc2[nH]c1=O was read as HttQ103 aggreg -2%, HPGD block -20%, CBFb RUNX1 block 5%, KDM4E inh inconclusive, ALDH1A1 block 2% and HTT cytoprotect -7%.
`COc1ccc(NS(=O)(=O)c2ccc(S(=O)(=O)N3CCCC3)cc2)cc1` gave HttQ103 aggreg -23%, HPGD block -4%, CBFb RUNX1 block 1%, KDM4E inh 7%, ALDH1A1 block 1µM* and HTT cytoprotect 19%.
Screening Cc1c(C(C)(C(=O)O)c2c(C)n(C)c3ccccc23)c2ccccc2n1C returned HttQ103 aggreg -2%[9.22 µM], CBFb RUNX1 block -14%, KDM4E inh inconclusive, ALDH1A1 block inconclusive and HTT cytoprotect 11%[10 µM].
Screening COc1ccc(OC)c(C(=O)Cn2nnc(-c3ccc(N4CCOCC4)cc3)n2)c1 returned HttQ103 aggreg -20%[9.22 µM], CBFb RUNX1 block 6%, KDM4E inh inconclusive and HTT cytoprotect -9%[10 µM].
For Cn1c(SCc2ccccc2)nnc1-c1ccc2nonc2c1 the results were HttQ103 aggreg -1%[9.22 µM], CBFb RUNX1 block 8%, KDM4E inh 3% and HTT cytoprotect -4%[10 µM].
O=C(NNC(=S)NC(=O)c1sc2ccccc2c1Cl)c1ccc(Cl)cc1 was read as HttQ103 aggreg -13%, HPGD block -24%, CBFb RUNX1 block -13%, KDM4E inh 9%, ALDH1A1 block 28µM* and HTT cytoprotect 22%[1.9 µM].
O=C(CSc1ccccn1)Nc1ccc2c(c1)oc1ccccc12 was read as HttQ103 aggreg -3%, HPGD block 25µM*, CBFb RUNX1 block 8%, KDM4E inh 1%, ALDH1A1 block -1% and HTT cytoprotect 15%[10 µM].
O=C(NC1CCCCC1)C(c1ccc2ncccc2c1)N(Cc1ccc2c(c1)OCO2)C(=O)c1ccc2c(c1)OCCO2 (configuration not stated) was read as HttQ103 aggreg 9%, HPGD block -14%, CBFb RUNX1 block -7%, KDM4E inh -7%, ALDH1A1 block 28µM* and HTT cytoprotect 4%[10 µM].
Screening CN[C@H](CC(=O)O)C(=O)O returned HPGD block -18%, CBFb RUNX1 block 11%, KDM4E inh inconclusive, ALDH1A1 block -15% and HTT cytoprotect -15%.
`CCC1(c2ccc(O)cc2)NC(=O)N(C)C1=O` (configuration not stated) gave CBFb RUNX1 block 11%.
`COC(=O)[C@H]1C[C@@H]1[C@H](N)c1ccccc1` gave HPGD block -11%, CBFb RUNX1 block 2%, KDM4E inh 2%, ALDH1A1 block -1% and HTT cytoprotect -32%.
For O=C(CCCOc1ccc(Cl)cc1)NCC1CCCO1 (configuration not stated) the results were HttQ103 aggreg 11%, HPGD block 14µM*, CBFb RUNX1 block -2%, KDM4E inh 0%, ALDH1A1 block inconclusive and HTT cytoprotect -8%.
`Cc1ccc2c(c1)nnn2C1CCN(C(=O)C23CC4CC(CC(C4)C2)C3)CC1` gave HttQ103 aggreg -26%, HPGD block 5%, CBFb RUNX1 block 19%, KDM4E inh 1%, ALDH1A1 block 18µM* and HTT cytoprotect inconclusive.
For CC(C)N(Cc1ccccc1)C(C)C (tested in a mixture with another compound) the results were CBFb RUNX1 block 22%.
Screening O=C(O)COc1ccccc1/C=N/NC(=O)CN1CCN(Cc2ccc(Cl)cc2)CC1 returned HttQ103 aggreg 1%[9.22 µM], CBFb RUNX1 block -3%, KDM4E inh -2% and HTT cytoprotect 9%[10 µM].
Screening CC(C)C(C(=O)O)N1C(=O)/C(=C/C=C/c2ccco2)SC1=S (configuration not stated) returned HttQ103 aggreg -3%, HPGD block 3.5µM*, CBFb RUNX1 block inconclusive, KDM4E inh inconclusive, ALDH1A1 block inconclusive and HTT cytoprotect -3%.
For CC1(C)CC(=O)C/C(=N\NC(=S)NCc2ccccc2)C1 the results were HttQ103 aggreg 27%, CBFb RUNX1 block -19%, KDM4E inh -9%, ALDH1A1 block inconclusive and HTT cytoprotect 2%[10 µM].
`Cc1noc(C)c1C(=O)N1CCN(Cc2ccccc2)CC1` gave HttQ103 aggreg -7%, HPGD block -6%, CBFb RUNX1 block 1%, KDM4E inh 1%, ALDH1A1 block -2% and HTT cytoprotect 1%.
Screening C/C(=N\NS(=O)(=O)c1ccc(C)c([N+](=O)[O-])c1)c1ccc2c(c1)OCO2 returned HttQ103 aggreg 0%, CBFb RUNX1 block -5%, KDM4E inh -8%, ALDH1A1 block 22µM* and HTT cytoprotect -33%.
`Nc1nc(N)c(CCCCc2ccccc2)c(N)n1` gave HPGD block 2%, ALDH1A1 block 17%[13.5 µM] and HTT cytoprotect 6%[10 µM].
`CC(=O)NC(CCCNC(=S)NC1CCCCC1)C(=O)O` (configuration not stated) gave CBFb RUNX1 block 0%, KDM4E inh -15% and ALDH1A1 block 0%.
For Cc1ccc2cn[nH]c2c1NC(=S)NC(=O)c1ccccc1 the results were HttQ103 aggreg -7%, HPGD block -16%, CBFb RUNX1 block -1%, KDM4E inh -12%, ALDH1A1 block inconclusive and HTT cytoprotect -25%.
For COC(=O)c1ccc(-c2ccc(C(=O)N3CCCN(C)CC3)cc2)cc1 the results were HttQ103 aggreg -16%, HPGD block 1.3µM*, CBFb RUNX1 block 24%, KDM4E inh 0%, ALDH1A1 block 14% and HTT cytoprotect 0%.
